BAZ2B block: inhibitors of human BAZ2B bromodomain; AID 504333; Potency, µM (doses to about 114 µM), inactives show at the top dose activity change, negative = inhibition, most hits filed as inhibitors; actives 4.4% (n = 360,000); AlphaScreen BAZ2B-H3K14Ac peptide displacement; further: potency means the concentration at half of the fitted maximal effect; on the % scale 0 is the no-effect control and ±100 the full control effect; nearly all actives have a fitted effect of over 60% in size
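Compounds, titrated to a top concentration of 110 uM, were incubated 30 min at room temperature with preformed BAZ2B/acetyl-K14 H3 peptide complex (50 nM each). Proximity signal was measured by AlphaScreen after 20 min with beads.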
G9a block: blocks human histone lysine methyltransferase G9a; Potency, µM (series often up to 102 µM), inactives show at the top dose activity, negative = inhibition, usual class: inhibitors; actives 8.8% (n = 350,000); Q96KQ7; G9a H3K9 monomethylation, AlphaScreen, 2 h; AID 504332; further: potency means the concentration at half of the fitted maximal effect; on the % scale 0 is the no-effect control and ±100 the full control effect; nearly all actives have a fitted effect of over 75% in size
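Quantitative HTS format: methyltransferase activity on a biotin-tagged H3K9 peptide is measured by AlphaScreen, using a rabbit anti-monomethyl-H3K9 antibody with streptavidin donor and anti-IgG acceptor beads. Final levels are 20 nM enzyme, 500 nM peptide, 20 uM SAM; 2 h RT.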
HP1b binding inh: HP1-beta chromodomain-methylated histone interaction inhibition; AlphaScreen HP1-beta / biotin-H3K9me3 peptide binding; actives 0.56% (n = 390,000); P83916; Potency, µM (highest dose often 114 µM), without a hit: at the highest dose activity change, negative = inhibition, hits mostly inhibitors; further: potency means the concentration at half of the fitted maximal effect; nearly all actives have a fitted effect of over 70% in size
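HP1-beta protein (50 nM final) preincubated 30 min at room temperature with biotinylated H3(1-18)K9me3 peptide (50 nM) in PBS pH 7.4, 0.01% Tween-20, then compound added for 30 min. AlphaScreen streptavidin donor/nickel chelate acceptor beads (10 ug/mL final), 30 min dark, luminescence read.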
CtBP-E1A blk: blocks the CtBP interaction with E1A; AID 651724; AlphaScreen GST-E1A/His-CtBP binding, 1536-well; stronger effect = lower value; activity change, % (concentration not given with the values); actives 0.49% (n = 340,000); in the data active means activity change below about -65%; inconclusive means mostly about -30% to -63%; further: on the % scale 0 is the no-effect control and ±100 the full control effect
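Homogeneous bead-based format: GST-tagged E1A captured on glutathione donor beads, His-tagged CtBP on nickel acceptor beads; compounds precede bead addition by 2 h at 37 °C.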
JMJD2A Tudor inh: JMJD2A Tudor domain (human) inhibition | O75164 | AlphaScreen JMJD2A-Tudor / H3K4me3 peptide binding | Potency, µM (highest dose often 114 µM), inactives show top-dose activity change, negative = inhibition, usual class: inhibitors | actives 4.4% (n = 390,000) | AID 504339; further: potency means the concentration at half of the fitted maximal effect; on the % scale 0 is the no-effect control and ±100 the full control effect; nearly all actives have a fitted effect of over 50% in size
Target sequence (O75164 whole entry, looked up, the tested form may be a part): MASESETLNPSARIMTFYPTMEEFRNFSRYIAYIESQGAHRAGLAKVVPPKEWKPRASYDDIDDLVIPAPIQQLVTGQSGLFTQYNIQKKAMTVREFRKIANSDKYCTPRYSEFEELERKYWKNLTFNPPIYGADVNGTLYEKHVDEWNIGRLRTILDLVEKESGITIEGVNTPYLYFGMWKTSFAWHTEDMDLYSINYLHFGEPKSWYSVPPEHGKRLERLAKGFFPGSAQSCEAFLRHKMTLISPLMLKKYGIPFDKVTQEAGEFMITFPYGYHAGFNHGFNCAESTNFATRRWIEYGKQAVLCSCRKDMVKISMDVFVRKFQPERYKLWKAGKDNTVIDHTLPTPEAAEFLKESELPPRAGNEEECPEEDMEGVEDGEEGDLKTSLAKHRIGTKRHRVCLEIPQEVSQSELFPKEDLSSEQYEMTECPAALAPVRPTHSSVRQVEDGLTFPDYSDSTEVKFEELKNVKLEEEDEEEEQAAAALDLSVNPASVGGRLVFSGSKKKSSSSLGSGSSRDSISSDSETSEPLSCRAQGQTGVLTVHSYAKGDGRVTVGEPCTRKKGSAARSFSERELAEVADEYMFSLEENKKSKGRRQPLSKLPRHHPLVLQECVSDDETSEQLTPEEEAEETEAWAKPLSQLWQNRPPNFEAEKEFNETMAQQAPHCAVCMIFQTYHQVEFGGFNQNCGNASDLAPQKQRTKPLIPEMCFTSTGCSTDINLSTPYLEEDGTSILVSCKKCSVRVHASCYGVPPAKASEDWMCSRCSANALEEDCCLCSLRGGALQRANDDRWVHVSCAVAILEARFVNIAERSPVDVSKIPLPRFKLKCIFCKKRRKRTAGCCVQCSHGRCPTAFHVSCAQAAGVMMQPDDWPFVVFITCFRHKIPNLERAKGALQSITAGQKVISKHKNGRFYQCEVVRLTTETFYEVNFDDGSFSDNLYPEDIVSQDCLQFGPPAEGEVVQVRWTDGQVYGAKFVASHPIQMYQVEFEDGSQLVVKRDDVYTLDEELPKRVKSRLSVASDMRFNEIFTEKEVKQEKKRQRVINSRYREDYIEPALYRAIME
Six1-Eya2 inh: Six1/Eya2 interaction inhibition. AlphaScreen GST-Six1/His-Eya2 binding, biochemical; stronger effect = lower value. actives 0.56% (n = 360,000). AID 651725. Q15475+O00167. activity change, % (no concentration beside the values); in the data active means activity change below about -65%; inconclusive means mostly about -30% to -63%; further: on the % scale 0 is the no-effect control and ±100 the full control effect
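Six1/Eya2 binding was read as AlphaScreen signal after compounds were pinned into GST-Six1 plus His-tagged Eya2 (5X stock 250/500 nM) in pH 8.0 Tris/NaCl/TCEP buffer, beads added, then incubated 1 h, 37 C, dark.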
Starred values were filed as active, the others as inactive; u = inconclusive; x = not tested or not shown; [ ] = dose if it differs, or a comment. In the library only some 10% were active in any assay of this set; here they are far more common. Unless noted, the call rests on the fitted dose curve; in most records, active means well fitted inhibition curve with a large enough effect; inconclusive means small, poorly fitted or top-dose-only effect; inactive means no such curve, though single readings can be large or run the other way.

SMILES | BAZ2B block | G9a block | HP1b binding inh | CtBP-E1A blk | JMJD2A Tudor inh | Six1-Eya2 inh
CCc1nc2c(OCc3cc(Cl)cc(Cl)c3)cccn2c1N(C)C(=O)c1ccc(OC)cc1 | x | x | x | -15.3 | x | -14.0
OCC[C@@H]1C[C@@H](O)[C@H](O)[C@@]2(Cc3ccccc3O2)O1 | -30.7% | 15.8µM* | 50.0% | 7.4 | -12.9% | -2.3
CCc1ccc(OCC2c3cc(OC)c(OC)cc3CCN2C(=S)NCCOC)cc1 (stereo not given) | u | 15.8µM* | 3.3% | -12.5 | u | -13.2
COc1ccc(NC(=O)CSc2ncccc2C(=O)O)cc1OC | 56.2µM* | u | 21.2% | x | -10.1% | x
COc1ccc(S(=O)(=O)c2c(O)c3ccc(C(=O)Nc4ccc(F)cc4)cc3[nH]c2=O)cc1 | -29.3% | 5.4%[59 µM] | -0.9% | -24.4 | 50.1µM* | u
O=C(NCCOc1ccccc1)c1cc([N+](=O)[O-])ccc1N1CCOCC1 | 0.7% | 33.6%[12.7 µM] | 14.6% | 5.5 | -18.8% | -5.9
COc1ccc(CC2=CC(=O)c3ccccc3C2=O)cc1 | 14.1µM* | x | 12.6µM* | x | 25.1µM* | 0.9
Cc1ccc(C)c(CSc2nnc3[nH]c(=O)cc(-c4ccccc4)n23)c1 | 2.9% | 0.4%[59 µM] | 40.5% | x | -15.9% | x
O=C1NC(=Nc2ccc3ccccc3c2)S/C1=C/c1ccco1 | 20µM* | 50.1µM* | 8.5% | 0.8 | u | -5.4
Cc1ccc2c(=O)cc(C(=O)Nc3ccc(S(=O)(=O)N4CCCCCC4)cc3)oc2c1C | -12.8% | -28.0%[59 µM] | 21.9% | x | -22.9% | x
O=C(Cn1ncc(Cl)c(Cl)c1=O)N1CCN(S(=O)(=O)c2ccc3ccccc3c2)CC1 | 11.2% | 44.7µM* | 35.6% | -1.0 | -4.2% | -22.5
CCC1(c2ccccc2)NC(=O)N(CC(=O)NNC(=O)c2ccc(F)cc2)C1=O (stereo not given) | 6.7% | 6.31µM* | 31.9% | 4.2 | -13.8% | -0.6
Cc1ccsc1CN(C(=O)c1ccc(Br)cc1)C1CCS(=O)(=O)C1 (stereo not given) | -11.6% | 6.4%[59 µM] | 25.5% | x | -7.6% | x
O=C(NCc1ccccn1)C1CCN(S(=O)(=O)N2CCC3(CC2)OCCO3)CC1 | -7.0% | 2.4% | 24.3% | -5.1 | -14.4% | -4.0
COc1ccc(S(=O)(=O)N2CCC(N3CCCC3)CC2)cc1 | 56.2µM* | 8.91µM* | -3.9% | 3.5 | 25.1µM* | -2.5
CCC1(c2ccccc2)NC(=O)N(CC(=O)Nc2cc(Cl)ccc2N2CCN(C)CC2)C1=O (stereo not given) | 1.0% | -3.4%[12.7 µM] | 28.1% | -4.9 | -23.2% | -0.8
CCc1ccc(N=C2NC(=O)/C(=C/c3cc(Br)c(OCC(=O)O)c(OC)c3)S2)cc1 | 50.1µM* | 50.1µM* | u | 2.3 | 50.1µM* | -8.9
CCCC1=NN2C(=N)/C(=C\c3cc(C)n(-c4cccc(C)c4)c3C)C(=O)N=C2S1 | -4.7% | -9.7%[59 µM] | 16.5% | -12.7 | -19.3% | -22.0
CCOC(=O)c1c(NC(=O)COc2cccc(C)c2C)sc(C(C)=O)c1C | 23.0% | 32.0%[59 µM] | 54.0% | x | -6.9% | x
COc1cccc(OCc2nc(-c3ccc(Br)o3)no2)c1 | u | u | 9.6% | 2.5 | 20.3% | -4.7
Cc1nnc(N2C(=O)c3oc4ccccc4c(=O)c3C2c2ccc(F)cc2)s1 (stereo not given) | 0.9% | 7.3%[59 µM] | 25.6% | x | 4.1% | x
COc1ccccc1CNC(=O)C12CC3CC(CC(C3)C1)C2 | 37.8% | x | 10.3% | 10.3 | 79.4µM* | 4.8
CS(=O)(=O)Nc1ccc(N2CCN(c3ccc(C(F)(F)F)cn3)CC2)nc1 | -1.6% | 15.0% | 38.0% | -2.3 | -8.0% | 0.2
Cc1ccc(C(=O)Nc2ccc(O)cc2C(=O)O)cc1 | -9.9% | -9.7%[59 µM] | 23.4% | -10.0 | u | -9.5
Cc1cccc(NC(=O)C(C)SCc2nc3sc(C)c(C)c3c(=O)[nH]2)n1 (stereo not given) | -19.7% | 44.7µM* | 32.8% | 10.8 | -24.1% | 1.9
SMILES | BAZ2B block | G9a block | HP1b binding inh | CtBP-E1A blk | JMJD2A Tudor inh | Six1-Eya2 inh
CC(=O)Nc1ccc(S(=O)(=O)Nc2cccc(-n3c(C)nc4ccccc4c3=O)c2)cc1 | 8.5% | 15.9%[0.501 µM] | 10.7% | -1.1 | -16.6% | 1.8
COc1cccc(-c2cc(=O)c3cc(NC(=O)c4ccc(Cl)cc4)ccc3[nH]2)c1 | -28.5% | 50.1µM* | 12.9% | 7.5 | -15.0% | 2.8
COCCCNC(=O)CN1C(=O)COc2ccc(S(=O)(=O)N3CCCC3)cc21 | -3.9% | 3.2%[59 µM] | 19.7% | x | -13.8% | x
CN1CCN(c2ccc(Cl)cc2NC(=O)CN2C(=O)NC(C)(c3ccccc3)C2=O)CC1 (stereo not given) | -22.1% | 44.7µM* | 26.8% | -0.7 | -21.6% | 0.3
NC(=S)N/N=C1\CC(n2nnnc2-c2ccccc2)C2COC1O2 (stereo not given) | -18.5% | u | 39.5% | 0.5 | -13.7% | -0.3
Cc1ccc(SC2=C(Sc3ccc(C)cc3)C(=O)c3ccccc3C2=O)cc1 | 3.55µM* | 2.82µM* | 3.55µM* | -11.4 | 3.55µM* | 0.3
c1ccc(-c2ccc(C3=Nn4c(Cn5nnc6ccccc65)nnc4SC3)cc2)cc1 | 5.6%[57.1 µM] | 8.91µM* | 15.8µM* | -9.4 | u | -12.4
C[C@H](CO)N1C[C@H](C)[C@@H](CN(C)Cc2ccccc2)Oc2c(NS(=O)(=O)c3cn(C)cn3)cccc2C1=O | x | x | 34.3% | -15.8 | -25.5% | -1.1
N=S(=O)(O)Cc1noc2ccccc12 | x | 2.4%[59 µM] | x | x | x | x
CC1CCc2c(sc(/N=C/N(C)C)c2C#N)C1 (stereo not given) | 39.8µM* | 22.4µM* | -3.7% | -1.2 | -30.8% | -8.2
COc1ccc(NS(=O)(=O)c2cc(NC(=O)CCc3ccc(OC)c(OC)c3)ccc2N2CCOCC2)cc1 | x | x | 27.8% | -6.7 | -34.6% | -3.8
COc1ccc(C2=CC(c3ccccc3Cl)n3nc(-c4ccc(C)cc4)nc3N2)cc1 (stereo not given) | 11.2µM* | u | -11.3% | x | u | x
CCCc1nnc(NC(=O)CCS(=O)(=O)Cc2ccccc2)s1 | 6.8% | 44.7µM* | 15.1% | -4.9 | -6.7% | 7.7

Assay outcomes (PubChem BioAssay)
